Rows were chosen to be rich in hits. Some 3.1% of all compounds tested hit in one or more screens of this group.
PAFAH2 FP inh: inhibitors of human PAFAH2; Q99487; recombinant PAFAH2, FP-rhodamine activity probe, fluorescence polarization; inhibition, % at 3.39 µM; hit rate 0.99% among 340,000;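 active = inhibition above the mean over all tested compounds plus 3 SD, cut at about 30% in these data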;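 also: inhibitors block probe labeling of enzyme so polarization drops; 0% = enzyme with DMSO and 100% = wells lacking PAFAH2 protein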
PAFAH1B3 inh: inhibitors of human PAFAH1B3 | Q15102 | AID 492972 | hit rate 0.28% among 340,000 | recombinant PAFAH1B3, FP-rhodamine probe, fluorescence polarization | inhibition, % at 3.39 µM;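 active = inhibition above the screen-wide average of all tested compounds plus 3 SD, cut at about 25% in these data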;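 also: 0% = enzyme with DMSO only and 100% = wells lacking PAFAH1B3 protein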
Rin1-Abl PPI inh: inhibitors of human Rin1-Abl protein interaction. hit rate 0.4% among 360,000. P00519+Q13671. AID 588664. TR-FRET Rin1/Abl binding, biochemical. inhibition, % at 7.35 µM; in the data active = inhibition above about 5%, passing the limit was not always enough
pPAFAH inh: inhibitors of human plasma PAF acetylhydrolase (pPAFAH); Q13093; recombinant pPAFAH, FP-rhodamine probe fluorescence polarization; inhibition, % at 3.39 µM; hit rate 1.5% among 330,000; AID 463082;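 active = inhibition above the mean inhibition across the screen plus 3 SD, cut at about 25% in these data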;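 also: inhibitors block binding of the rhodamine activity-based probe so polarization drops; 0% = enzyme with DMSO and 100% = wells lacking pPAFAH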
eLon inh: inhibitors of E. coli Lon protease; P0A9M0; purified E. coli Lon protease, fluorescence polarization; inhibition, % at 7.94 µM; hit rate 0.42% among 360,000; in the data active = inhibition above about 13%, passing the limit was not always enough;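 also: 0% = enzyme with probe and DMSO and 100% = no enzyme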
PAFAH1B2 FP inh: inhibitors of human PAFAH1B2; P68402; recombinant PAFAH1B2, FP-rhodamine activity probe, fluorescence polarization; inhibition, % at 3.39 µM; hit rate 1.2% among 340,000;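 active = inhibition above the mean of all tested compounds plus 3 SD, cut at about 24% in these data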;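 also: 0% = enzyme with DMSO and 100% = wells lacking PAFAH1B2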
pPAFAH FP conf: pPAFAH (human) inhibition, confirmed; inhibition, % at 3.39 µM; AID 463230; hit rate 72% among 2,300; shares compounds with pPAFAH inh; recombinant pPAFAH, FP-Rh probe fluorescence polarization;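 active = mean inhibition of the triplicate above the hit cutoff set for the earlier primary screen, cut at about 25% in these data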;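 also: 0% = enzyme with DMSO and 100% = wells lacking pPAFAH enzyme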
Starred values were filed as active, the others as inactive; nt = no result given.

SMILES	PAFAH2 FP inh	PAFAH1B3 inh	Rin1-Abl PPI inh	pPAFAH inh	eLon inh	PAFAH1B2 FP inh	pPAFAH FP conf
Cc1ccc(NS(=O)(=O)c2ccc3[nH]c(=O)oc3c2)cc1Cl	4	7	2	48*	-9	10	58*
O=C(/C=C1\NC2(CCCC2)Cc2ccccc21)C(=O)N/N=C/c1ccc(O)c(O)c1	34*	15	0	48*	6	8	87*
CC(C)NC(=O)C1(C)CCN1C(=O)c1ccccc1F (configuration not stated)	nt	nt	6	nt	-6	nt	nt
CN(C)CCCN1c2ccccc2Sc2ccc(C(F)(F)F)cc21	-12	11	3	11	1	8	nt
CCOC(=O)[C@]12CCC=C1N(Cc1cccc3ccccc13)C(=O)[C@H](CC(=O)NCc1ccc(OC)c(OC)c1)C2	nt	nt	nt	nt	1	nt	nt
Clc1cccc(CNc2ccn3nc(-c4ccccc4Cl)cc3n2)c1	nt	nt	4	nt	10	nt	nt
O=C(O)c1ccc(-c2ccc(/C=N/Nc3ccc([N+](=O)[O-])cc3)o2)cc1	10	10	-3	47*	-369	6	38*
N#CCCN(NC1=NS(=O)(=O)c2ccccc21)C(=O)c1ccccc1Br	-3	3	-2	50*	0	6	3
Cc1ccc(S(=O)(=O)N[C@H](C(=O)OCC(=O)N2N=C(c3ccc(Cl)cc3)CC2c2ccco2)C(C)C)cc1 (some centres not stated)	1	0	0	40*	-27	-8	9
CCCOc1ccc(C(C)=O)cc1CSc1nc(O)cc(=O)[nH]1	6	3	3	35*	2	3	11
CC1CC(=O)N(CC(=O)NCc2ccc(F)cc2)c2ccccc2S1(=O)=O (configuration not stated)	1	6	-1	6	-3	2	nt
O=C(O)c1ccc(N/N=C/c2ccc(-c3ccc(Cl)cc3Cl)o2)cc1	21	11	-2	51*	0	11	47*
O=C(O)c1cccc2c(-c3ccccc3)c(-c3ccccc3)[nH]c12	-4	-2	-4	52*	-2	48*	46*
CCOC(=O)C1Nc2ccc(C(=O)O)cc2C2C=CCC12 (configuration not stated)	18	49*	5	40*	3	24	7
CCc1ccc(N2C(=O)Cc3c2nc(N)c(C#N)c3N)cc1	0	4	-6	11	-21	9	nt
Cc1cc(=O)oc2cc(O)cc(OCc3ccccc3)c12	-5	9	-1	nt	14	4	nt
CSCCNC(=O)C1(C)CCN1C(=O)c1sccc1C (configuration not stated)	nt	nt	-3	nt	-3	nt	nt
CC(=O)NC(c1cccs1)c1cc([N+](=O)[O-])c2cccnc2c1O (configuration not stated)	3	4	17*	49*	-2	5	46*
CCNc1nc(NC(C)CC)nc(Oc2ccc(OCC)nn2)n1 (configuration not stated)	-6	-5	2	4	-3	0	nt
COc1cc(/C=C2\C(=O)ON=C2c2ccc(Cl)cc2)ccc1O	nt	nt	nt	2	nt	nt	nt
O=c1c2cnn(-c3ccccc3)c2nc(-c2ccco2)n1-c1ccccc1	-2	3	-5	7	1	1	nt
COc1ccc(-c2ccc3c(c2)S(=O)(=O)c2cccc(C(=O)N4CCN(c5ccc(Cl)cn5)CC4)c2C3=O)cc1OC	62*	-4	3	36*	5	5	49*
O=C(O)c1ccccc1C(=O)Nc1cccc([N+](=O)[O-])c1	-1	5	1	2	7	3	nt
COc1ccccc1-c1cc2nc(-c3ccccc3)cc(N3CCN(C(=O)c4ccco4)CC3)n2n1	nt	nt	-1	nt	9	nt	nt
O=c1nc2s/c(=C\c3ccco3)c(=O)n2nc1Cc1ccc(F)cc1	4	8	-7	40*	-19	0	19
SMILES	PAFAH2 FP inh	PAFAH1B3 inh	Rin1-Abl PPI inh	pPAFAH inh	eLon inh	PAFAH1B2 FP inh	pPAFAH FP conf
CCc1cc(=O)oc2cc(C)c(CN3CCCC3)c(O)c12	23	-4	-3	64*	-1	2	21
Cc1c(NC(=O)Nc2cccc(Cl)c2Cl)c(=O)n(-c2ccccc2)n1C	0	-1	-2	3	-2	1	nt
CC(C)CNc1ncnc2[nH]ncc12	-12	8	3	nt	-3	0	nt
O=C(COC(=O)c1ccc(NS(=O)(=O)c2cccs2)cc1)NCc1ccco1	40*	-4	-4	42*	-1	3	29*
CCOC(=O)c1c(NC(=O)/C=C/C(=O)O)sc(C)c1-c1ccc(C)c(C)c1	-1	10	2	54*	-3	-5	63*
COCCNC(=O)c1cc2c(c(-c3cccc(C#Cc4ccc(OC)c(OC)c4)c3)n1)[C@H](CCO)N(S(=O)C(C)(C)C)C2 (some centres not stated)	nt	nt	1	nt	-25	nt	nt
N#C/C(=N\Nc1cccc([N+](=O)[O-])c1)C(=O)c1ccc(Br)cc1	35*	24	-1	60*	-1	14	61*
CNc1ccc(Br)cc(C(=O)/C=C/c2ccc3c(c2)OCO3)c1=O	31*	5	3	45*	-15	-1	28*
CCCCN1Cc2c(nc3cc(-c4ccco4)[nH]n3c2=O)C1=O	32*	12	-2	63*	-5	12	5
COC(=O)CSc1cc(C(=O)c2nccn2C)c2ccccc2n1	0	5	3	43*	-7	-1	22
O=C(Oc1nsnc1N1CCCCC1)N1CCOCC1	28	7	-2	79*	2	5	73*
O=C(COC(=O)COc1ccccc1)NCCC1=CCCCC1	3	6	1	8	4	18	nt
O=C(COc1ccccc1[N+](=O)[O-])OC1CCS(=O)(=O)C1 (configuration not stated)	3	12	0	0	7	2	nt
CCSc1ccc2c(c1)N(CCCN1CCN(C)CC1)c1ccccc1S2	21	15	-2	37*	0	0	42*
Cc1ccc(S(=O)(=O)NC(CC(C)C)C(=O)Nc2nccs2)cc1 (configuration not stated)	3	9	2	4	-1	15	nt

Screening results from PubChem BioAssay.
